In experiment [1] the test system is CLZ3 (HCA2 human fibroblast dual HR-NHEJ reporter). The experiment is described as follows: NHEJ repair efficiency (GFP+ cells) relative to control (log10 fold); higher = more non-homologous end joining. Particulars: 5 µM; doxycycline 0.5 ug/mL.
Experiment [2] has the same test system. Description: HR repair efficiency (tdTomato+ cells) relative to control (log10 fold); higher = more homologous recombination. As to conditions: 5 µM; doxycycline 0.5 ug/mL.

Counter-ions that a name gives are not always drawn. ± gives the standard deviation of the averaged measurements.
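Wherever HR repair efficiency (tdTomato+ cells) relative to control is given: compound given one day before doxycycline, which switches on I-SceI endonuclease expression to create double-strand breaks within the integrated reporter.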
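Wherever NHEJ repair efficiency (GFP+ cells) relative to control is given: compound given one day ahead of doxycycline, which switches on I-SceI endonuclease to cut the chromosomally integrated reporter and create DSBs.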

Turning to `O=C(/C=C/c1ccc(O)c2oc(-c3ccc(O)c(O)c3)cc12)O[C@H](Cc1ccc(O)c(O)c1)C(=O)O` [Salvianolic Acid C], the “NHEJ repair efficiency (log10)” value in experiment [1] is -0.0345. Besides, the “HR repair efficiency (log10)” value in experiment [2] was -0.0113.
As to `O=C(O[C@@H]1Cc2c(O)cc(O)cc2O[C@@H]1c1ccc(O)c(O)c1)c1cc(O)c(O)c(O)c1` [Epicatechin Gallate], the “NHEJ repair efficiency (log10)” value in experiment [1] was -0.236. Further, in experiment [2], the “HR repair efficiency (log10)” value is -0.0859.
`CC(C)=CCc1c(O)ccc(C(=O)/C=C/c2ccc(O)cc2)c1O` [Isobavachalcone]: the “NHEJ repair efficiency (log10)” value in experiment [1] stood at 0.0115. The “HR repair efficiency (log10)” value in experiment [2] was found to be 0.0547.
As for `C[C@@H]1CCCCCCCCCCCCC(=O)C1` [Muscone], in experiment [1], the “NHEJ repair efficiency (log10)” value was 0.1. Further, in experiment [2], the “HR repair efficiency (log10)” value worked out at 0.229.
For `COC(=O)[C@H]1O[C@@H](Oc2cc3oc(-c4ccc(O)cc4)cc(=O)c3c(O)c2O)[C@H](O)[C@@H](O)[C@@H]1O` [Scutellarin Methyl Ester], in experiment [1], the “NHEJ repair efficiency (log10)” value is -0.156. In addition, the “HR repair efficiency (log10)” value in experiment [2] is -0.014.
The matching figures for `C=C1C(=O)[C@@]23CC[C@@H]4C(C)(C)[C@H](O)CC[C@@]4(C)[C@@H]2[C@@H](O)C[C@@H]1C3` [Tenuifolin A]: -0.0342 and -0.13.
With `c1ccc([C@H]2CN3CCSC3=N2)cc1` [Levamisole hydrochloride], the “NHEJ repair efficiency (log10)” value in experiment [1] worked out at 0.0656. Moreover, the “HR repair efficiency (log10)” value in experiment [2] was -0.0158.
With `C=C1CC[C@@H]2[C@](C)(CO)[C@H](O)CC[C@@]2(C)[C@@H]1C/C=C1/C(=O)OC[C@H]1O` [Andrographolide], in experiment [1], the “NHEJ repair efficiency (log10)” value worked out at 0.0511. Moreover, the “HR repair efficiency (log10)” value in experiment [2] worked out at 0.266.
The matching figures for `CC1OC(OC2C(OC3CCC4(C)C(CCC5(C)C4CC=C4C6CC(C)(C)CCC6(C(=O)OC6OC(COC7OC(CO)C(O)C(O)C7O)C(O)C(O)C6O)CCC45C)C3(C)CO)OCC(O)C2O)C(O)C(O)C1O` (stereo not given) [Dipsacoside B]: -0.0161 ± 0.011 and 0.00385 ± 0.11.
`C=C(C)[C@@H]1CC[C@]2(C)CC[C@]3(C)[C@H](CC[C@@H]4[C@@]5(C)CC[C@H](O)C(C)(C)[C@@H]5CC[C@]43C)[C@@H]12` [Lupeol]: the “NHEJ repair efficiency (log10)” value in experiment [1] came to 0.0011. For the same compound, in experiment [2], the “HR repair efficiency (log10)” value amounted to 0.06.
On to `C[C@@H]1O[C@@H](OC[C@H]2O[C@@H](Oc3cc(O)c4c(=O)cc(-c5ccc(O)cc5)oc4c3)[C@H](O[C@@H]3O[C@@H](C)[C@H](O)[C@@H](O)[C@H]3O)[C@@H](O)[C@@H]2O)[C@H](O)[C@H](O)[C@H]1O` [Ligustroflavone], for which the “NHEJ repair efficiency (log10)” value in experiment [1] is 0.105. For the same compound, the “HR repair efficiency (log10)” value in experiment [2] amounted to 0.0603.
As for `C[C@H]1[C@H](C)CC[C@]2(C(=O)O[C@@H]3O[C@H](CO[C@@H]4O[C@H](CO)[C@@H](O[C@@H]5O[C@H](C)[C@H](O)[C@@H](O)[C@H]5O)[C@H](O)[C@H]4O)[C@@H](O)[C@H](O)[C@H]3O)CC[C@]3(C)C(=CC[C@@H]4[C@@]5(C)C[C@@H](O)[C@H](O)[C@@](C)(CO)[C@@H]5CC[C@]43C)[C@H]12` [Asiaticoside], the “NHEJ repair efficiency (log10)” value in experiment [1] was -0.0035. Further, the “HR repair efficiency (log10)” value in experiment [2] is -0.0111.
The matching figures for `COC(=O)c1c2c(c3ccccc3c1O)OC(C)(C)C=C2` [Rubimaillin]: 0.0202 and -0.0243.
Turning to `O=C1CCC[C@@H]2[C@H]3CCC[N+]4([O-])CCC[C@@H](CN12)[C@@H]34` (stereo not given in full) [Oxymatrine], the “NHEJ repair efficiency (log10)” value in experiment [1] amounted to 0.0707. Further, in experiment [2], the “HR repair efficiency (log10)” value was -0.0643.
Take `CCCCCCCC/C=C\CCCCCCCC(=O)OCC(COC(=O)CCCCCCC/C=C\CCCCCCCC)OC(=O)CCCCCCC/C=C\CCCCCCCC` [Glycerol Trioleate]: the “NHEJ repair efficiency (log10)” value in experiment [1] is -0.000616. In addition, in experiment [2], the “HR repair efficiency (log10)” value turned out to be 0.0182.
With `COC(=O)C1=CO[C@@H](O)[C@@H]2C(CO)=CC[C@H]12` [Genipin], the “NHEJ repair efficiency (log10)” value in experiment [1] was -0.0273. The “HR repair efficiency (log10)” value in experiment [2] was 0.00524.
Taken in the same sequence, the figures for `CC(C)(C)NCC(O)c1ccc(O)c(CO)c1` (stereo not given) [Salbutamol Sulfate] were -0.0861 and -0.085.
With `O=Cc1ccc(O[C@@H]2O[C@H](CO)[C@@H](O)[C@@H](O)[C@H]2O)cc1` [Helicide], the “NHEJ repair efficiency (log10)” value in experiment [1] was 0.119 ± 0.097. In experiment [2], the “HR repair efficiency (log10)” value was 0.0668 ± 0.075.
Regarding `COc1cc(C(=O)O)cc(OC)c1O` [Syringic acid], in experiment [1], the “NHEJ repair efficiency (log10)” value is -0.0271. The “HR repair efficiency (log10)” value in experiment [2] was -0.177.
As for `C=CCc1ccc(O)c(-c2cc(CC=C)ccc2O)c1` [Magnolol], the “NHEJ repair efficiency (log10)” value in experiment [1] was determined as 0.0133. Besides, the “HR repair efficiency (log10)” value in experiment [2] is 0.105.
`O=Cc1ccc(O)cc1` [4-Hydroxybenzaldehyde]: in experiment [1], the “NHEJ repair efficiency (log10)” value is 0.0829. Moreover, the “HR repair efficiency (log10)” value in experiment [2] worked out at 0.0974.
For `COc1cc(-c2oc3cc(O)cc(O)c3c(=O)c2O[C@@H]2O[C@H](CO)[C@@H](O)[C@H](O)[C@H]2O[C@@H]2O[C@@H](C)[C@H](O)[C@@H](O)[C@H]2O)ccc1O` [Isorhamnetin 3-O-Neohesperoside], in experiment [1], the “NHEJ repair efficiency (log10)” value is -0.0528. The “HR repair efficiency (log10)” value in experiment [2] is -0.0275.
The matching figures for `O=C(O)/C=C/c1ccc(O)cc1` [P-Coumaric Acid]: 0.1 and 0.212.
For the compound `Cc1cc(O)c(C(=O)CCC(C)C)c(=O)o1` [Pogostone], the “NHEJ repair efficiency (log10)” value in experiment [1] is -0.0825. Also, in experiment [2], the “HR repair efficiency (log10)” value is -0.0091.
Regarding `CC1(C)CC[C@]2(C(=O)O[C@@H]3O[C@H](CO[C@@H]4O[C@H](CO)[C@@H](O)[C@H](O)[C@H]4O)[C@@H](O)[C@H](O)[C@H]3O)CC[C@]3(C)C(=CC[C@@H]4[C@@]5(C)CC[C@H](O[C@@H]6OC[C@H](O)[C@H](O)[C@H]6O)[C@@](C)(CO)[C@@H]5CC[C@]43C)[C@@H]2C1` [Akebiasaponin D], the “NHEJ repair efficiency (log10)” value in experiment [1] was 0.328. The “HR repair efficiency (log10)” value in experiment [2] is -0.29.
Taken in the same sequence, the figures for `Cc1c(O)c(C)c2c(c1O)C(=O)C[C@@H](c1ccc(O)cc1)O2` [Farrerol] were -0.0045 and 0.437.
For the compound `COc1cc(C2Oc3cc([C@H]4Oc5cc(O)cc(O)c5C(=O)[C@@H]4O)ccc3OC2CO)ccc1O` (stereo not given in full) [Silymarin Ⅱ], the “NHEJ repair efficiency (log10)” value in experiment [1] is -0.124. Also, the “HR repair efficiency (log10)” value in experiment [2] is -0.127.
Taken in the same sequence, the figures for `COc1cc(O)c(CC=C(C)C)c(O)c1C(=O)/C=C/c1ccc(O)cc1` [Xanthohumol] were 0.0812 and 0.0483.
As to `COc1cc2ccc(=O)oc2cc1O` [Scopoletin], in experiment [1], the “NHEJ repair efficiency (log10)” value is -0.0239. Further, the “HR repair efficiency (log10)” value in experiment [2] was -0.177.
Regarding `O=C(/C=C/c1ccc(O)c(O)c1)O[C@@H]1[C@H](O)C[C@@](O)(C(=O)O)C[C@H]1OC(=O)/C=C/c1ccc(O)c(O)c1` [Isochlorogenic acid B], the “NHEJ repair efficiency (log10)” value in experiment [1] worked out at 0.142. Further, in experiment [2], the “HR repair efficiency (log10)” value was 0.105.

(Values after the supplement of paper PMC7380943.)
